The results in this text go back to PubChem BioAssay (NCI).

The panel holds about 83,000 compounds, 20% with a hit somewhere; the sample as a whole holds those more often.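 Interpretation: 100, growth as untreated; towards 0, rising growth inhibition; 0, no net growth; 0 to -100, cell death. Compounds scoring below 10 were considered active.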 Values without a mark were called inactive. Active and inactive are the calls of the source.

Holding throughout (test): NCI-60 one-dose screen, 48 h (100 = growth as untreated, 0 = no growth, -100 = all killed)
The test system of one assay is DU-145 prostate. The following applies: 10 µM unless noted.
The next assay relates to K-562 leukemia. The conditions noted are these: 10 µM unless noted.
The next assay has as its system MALME-3M melanoma. The following applies: 10 µM unless noted.
For a further assay, the system named is MDA-MB-231 breast. The following applies: 10 µM unless noted.
Another assay concerns RXF 393 renal. The following applies: 10 µM unless noted.
The next assay has as its system SF-268 CNS. The following applies: 10 µM unless noted.
The next assay deals with SF-295 CNS. The following applies: 10 µM unless noted.
In another assay the test system is SF-539 CNS. The conditions noted are these: 10 µM unless noted.
The test system of another assay is UACC-257 melanoma. The conditions noted are these: 10 µM unless noted.
The next assay has as its system M14 melanoma. The conditions noted are these: 10 µM unless noted.
The subject of the next assay is HCT-15 colon. The conditions noted are these: 10 µM unless noted.
The next assay deals with HT29 colon. The following applies: 10 µM unless noted.
The test system of the next assay is SNB-19 CNS. The conditions noted are these: 10 µM unless noted.
The next assay deals with U251 CNS. The conditions noted are these: 10 µM unless noted.
The next assay has as its system PC-3 prostate. The conditions noted are these: 10 µM unless noted.
The test system of the next assay is SK-MEL-5 melanoma. The conditions noted are these: 10 µM unless noted.
A further assay concerns UACC-62 melanoma. The conditions noted are these: 10 µM unless noted.
Another assay relates to LOX IMVI melanoma. The conditions noted are these: 10 µM.
The subject of a further assay is SK-MEL-28 melanoma. The conditions noted are these: 10 µM unless noted.
Another assay concerns SNB-75 CNS. The following applies: 10 µM unless noted.

Turning to `CCCSc1nc(Nc2ccc(S(N)(=O)=O)cc2)c(C#N)c(-c2cc(OC)c(OC)c(OC)c2)n1`, the growth in the assay on DU-145 prostate is 26.2%; in the assay with K-562 leukemia, 2.89% (active); in the assay on MALME-3M melanoma it was -2.83% (active); in the assay with MDA-MB-231 breast, 43.9%; with RXF 393 renal it was -2.49% (active); with SF-268 CNS it was 45.2%. Moreover, the growth in the assay on SF-295 CNS is 14.1%; in the assay on SF-539 CNS, 37%; in the assay with UACC-257 melanoma, 42%; in the assay with M14 melanoma, 18.3%; in the assay on HCT-15 colon, 15.3%; in the assay with HT29 colon it was 16.6%. Further, the growth in the assay on SNB-19 CNS is 43.8%; in the assay on U251 CNS, 27.4%; in the assay on PC-3 prostate, 12.6%; in the assay on SK-MEL-5 melanoma, 6.41% (active); in the assay on UACC-62 melanoma it was 21%; in the assay with LOX IMVI melanoma, 5.09% (active). Moreover, the growth in the assay on SK-MEL-28 melanoma is 35.8%.

For `Cc1ccccc1[C@H]1C(C(=O)c2ccc(Cl)cc2)C2(N[C@@H]1c1ccccc1)C(=O)Nc1ccccc12` (some centres undefined), the growth in the assay on DU-145 prostate was -34.4% (active); in the assay on K-562 leukemia it was -21% (active); with MALME-3M melanoma, -64.7% (active); in the assay on MDA-MB-231 breast it was -60.4% (active); in the assay with RXF 393 renal it was -66% (active); in the assay with SF-268 CNS, -12.5% (active). In addition, the growth with SF-295 CNS is -19% (active); in the assay on SF-539 CNS, -69.5% (active); in the assay on UACC-257 melanoma, -16.4% (active); in the assay on M14 melanoma it was -77.9% (active); with HCT-15 colon, -14% (active); with HT29 colon it was -88.7% (active). Further, the growth with SNB-19 CNS was 16.2%; with U251 CNS, -58.1% (active); with PC-3 prostate it was -22.6% (active); in the assay with SK-MEL-5 melanoma, -72.2% (active); with UACC-62 melanoma, -83.5% (active); with LOX IMVI melanoma, -100% (active).

`COc1c(F)ccc(C(=O)Nc2ccc3nc(NC(=O)C4CCCN(S(=O)(=O)C5CC5)C4)sc3c2)c1F` (centres undefined): the growth with DU-145 prostate is 66.8%; in the assay on K-562 leukemia, 20.5%; in the assay with MALME-3M melanoma, 43.5%; with MDA-MB-231 breast it was 46.7%; with RXF 393 renal it was -4.35% (active); in the assay with SF-268 CNS, 76.2%. Moreover, the growth in the assay with SF-295 CNS is 18.1%; with SF-539 CNS, 37.6%; with UACC-257 melanoma it was 20.9%; in the assay on M14 melanoma, 50.3%; in the assay on HCT-15 colon, 34%; with HT29 colon it was 44.1%. The growth was 63.5% in the assay on SNB-19 CNS; 47.6% in the assay with U251 CNS; 39.1% in the assay on PC-3 prostate; -43.8% (active) in the assay on SK-MEL-5 melanoma; 44.7% with UACC-62 melanoma; 24.5% with LOX IMVI melanoma. Further, the growth with SK-MEL-28 melanoma was 56.2%.

`Cc1sc(C(NC(=O)OCCn2c([N+](=O)[O-])cnc2C)C(F)(F)Cl)nc1-c1ccc(OC(F)(F)F)cc1` (centres undefined): the growth in the assay on DU-145 prostate was -70.4% (active); in the assay on K-562 leukemia, 0.935% (active); in the assay on MALME-3M melanoma, -75% (active); in the assay with MDA-MB-231 breast, -94.8% (active); with RXF 393 renal, -88.6% (active); in the assay on SF-268 CNS it was -38.6% (active). Besides, the growth in the assay with SF-295 CNS was -98.8% (active); with SF-539 CNS, -92.4% (active); with UACC-257 melanoma, -73% (active); in the assay with M14 melanoma, -67.5% (active); with HCT-15 colon it was -92.5% (active); in the assay on HT29 colon, -83.4% (active). Also, the growth with SNB-75 CNS was -32.9% (active); in the assay with U251 CNS, -85.7% (active); in the assay with PC-3 prostate, -65.1% (active); with SK-MEL-5 melanoma it was -99.5% (active); with UACC-62 melanoma, -96.1% (active); in the assay with LOX IMVI melanoma, -98.3% (active). In addition, in the assay on SK-MEL-28 melanoma, the growth was -92.2% (active).

`CCCCSc1nc(Nc2ccc(S(N)(=O)=O)cc2)c(C#N)c(-c2ccc(Cl)cc2)n1`: the growth is 53% with DU-145 prostate; 5.58% (active) in the assay with K-562 leukemia; 22.9% in the assay on MALME-3M melanoma; -36.1% (active) in the assay on MDA-MB-231 breast; 16.8% in the assay on RXF 393 renal; 69.2% with SF-268 CNS. Also, the growth in the assay with SF-295 CNS was 8.15% (active); in the assay on SF-539 CNS it was -25.2% (active); in the assay with UACC-257 melanoma it was 76%; in the assay with M14 melanoma it was 10.6%; with HCT-15 colon, -8.65% (active); in the assay on HT29 colon it was 8.86% (active). Also, the growth in the assay with SNB-19 CNS is 45.5%; with U251 CNS, -55.7% (active); in the assay with PC-3 prostate, 55.8%; in the assay with SK-MEL-5 melanoma, 59.6%; with UACC-62 melanoma it was 48.4%; in the assay with LOX IMVI melanoma, -99.9% (active).

Take `COc1ccc(-c2ccc(SCC(=O)NCCc3ccc(S(N)(=O)=O)cc3)nn2)cc1`: the growth with DU-145 prostate is 96.1%; with K-562 leukemia it was 54.1%; in the assay with MALME-3M melanoma, 89.3%; in the assay with MDA-MB-231 breast, 92.6%; in the assay on RXF 393 renal, 80.2%; in the assay on SF-268 CNS, 103%. In addition, the growth with SF-295 CNS is 84.9%; in the assay on SF-539 CNS, 88.7%; in the assay on UACC-257 melanoma, 55.3%; in the assay with M14 melanoma, 99.7%; in the assay with HCT-15 colon it was 110%; in the assay with HT29 colon, 96.5%. Moreover, the growth in the assay with SNB-19 CNS was 77.4%; in the assay on U251 CNS, 91.1%; in the assay with PC-3 prostate it was 81.8%; in the assay on SK-MEL-5 melanoma, 52.9%; in the assay on UACC-62 melanoma, 75.8%; with LOX IMVI melanoma it was 89.1%. The growth in the assay on SK-MEL-28 melanoma is 89.1%.

`CC12CC[C@@H]3[C@]4(C)COC(c5cn[nH]c5-c5cccc(Cl)c5)O[C@@H]4CC[C@@]3(C)[C@@H]1CC(C1=CCOC1=O)O2` (some centres undefined): the growth with DU-145 prostate is 56.6%; in the assay on K-562 leukemia, 25%; in the assay with MALME-3M melanoma, 40.5%; in the assay on MDA-MB-231 breast, 36.4%; in the assay with RXF 393 renal it was 18.3%; in the assay with SF-268 CNS, 45.5%. Moreover, the growth in the assay with SF-295 CNS was 35.4%; in the assay on SF-539 CNS, 58.2%; in the assay on UACC-257 melanoma, 43.3%; with M14 melanoma it was 25.3%; with HCT-15 colon, 35.1%; in the assay with HT29 colon it was 28%. Further, the growth in the assay on SNB-19 CNS was 56.8%; with U251 CNS, 38.6%; with PC-3 prostate it was 12.6%; with SK-MEL-5 melanoma it was 8.92% (active); in the assay on UACC-62 melanoma, 26.9%; in the assay with LOX IMVI melanoma, 40.3%.

For `CCCCSc1nc(NCCc2c[nH]c3ccccc23)c(C#N)c(-c2ccccc2)n1`, the growth is 54% in the assay on DU-145 prostate; 8.19% (active) with K-562 leukemia; 86.9% with MALME-3M melanoma; 18.3% in the assay with MDA-MB-231 breast; -8.31% (active) in the assay on RXF 393 renal; 39.9% in the assay with SF-268 CNS. Also, the growth was 48.4% in the assay with SF-295 CNS; 46.6% in the assay on SF-539 CNS; 81.4% in the assay with UACC-257 melanoma; 60.1% in the assay with M14 melanoma; 16.8% in the assay on HCT-15 colon; 1.16% (active) with HT29 colon. The growth in the assay with SNB-75 CNS was 70.7%; in the assay on U251 CNS it was 8.25% (active); in the assay on PC-3 prostate, 13.2%; in the assay with SK-MEL-5 melanoma it was 17.2%; in the assay on UACC-62 melanoma it was 72%; with LOX IMVI melanoma, -34% (active). Further, the growth in the assay with SK-MEL-28 melanoma was 81.1%.
